Test results: PubChem BioAssay (NCI)
About 79,000 compounds went through this panel and 15% of them were active in at least one assay; those are over-represented in the sample as a whole. Activity calls are given as the source filed them. Cut-off read from the data, not from the text of the source: active = growth inhibition above about 70%; inactive = the rest.

test: NCI Yeast Anticancer Drug Screen. Data for the bub3 strain (AID 167); details: S. cerevisiae bub3 mutant strain, at 5.0 µM (retest, dose inferred, filed as 0.5), stronger effect = higher value
Summary of the method: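 Mutant yeast screening strain plus compound; vehicle-treated cultures serve as the 0% inhibition reference.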

Compound	growth inhibition
O=C(/C=C/c1cccc(Cl)c1)c1ccccc1	-30% (inactive)
COc1cccc(N2C(=O)C3CC(CC(C)(C)C)c4c([nH]c5ccccc45)C3C2=O)c1 (stereo not given)	13% (inactive)
O=C1c2ccccc2NC(=O)C2C1C(c1ccccc1)CC2(O)c1ccccc1 (stereo not given)	-27% (inactive)
CCOC(=O)C1SC(=Nc2ccc(Cl)cc2)N=C1C (stereo not given)	19% (inactive)
COC(=O)c1nc(=S)[nH]c(C(=O)OC)c1C(=O)c1ccccn1	6% (inactive)
Cn1c2c(c3ccccc31)CCN1C[C@@H]3CCCC[C@H]3C[C@@H]21	2% (inactive)
CCCCCCCCCCCC1=NCCN1CCNCCCC	4% (inactive)
CN=C(N)N/N=C(\C)c1ccc2c(c1)Cc1cc(/C(C)=N/NC(N)=NC)ccc1-2	54% (inactive)
O=C(Nc1ccccc1)OCCc1ccc(Br)cc1	-5% (inactive)
CN(C)CC/C(=N\Nc1ccc(Cl)cc1)c1ccccc1	98% (active)
O=C1Nc2ccccc2/C1=N\N=c1/scc(-c2ccccc2)n1-c1ccccc1	9% (inactive)
CC(C)(C)C(=O)CC(=O)C(F)(F)C(F)(F)C(F)(F)F.CC(C)(C)C(=O)CC(=O)C(F)(F)C(F)(F)C(F)(F)F.CC(C)(C)C(=O)CC(=O)C(F)(F)C(F)(F)C(F)(F)F.[Fe]	-1% (inactive)
COc1cc(N=Nc2cccc(S(N)(=O)=O)c2)c2ccccc2c1N	-5% (inactive)
O=C(/C=C/C(=O)OCCCl)OCCCl	46% (inactive)
CCc1ccccc1NC(=O)C1=C(C)NC(C)=C(C(=O)Nc2c(CC)cccc2CC)C1c1ccc2c(c1)OCO2 (stereo not given)	24% (inactive)
Oc1c(Cl)cc(Cl)c2cccnc12	64% (inactive)
COc1ccc2c(c1)[n+]([O-])c(-c1ccccc1)c(N)[n+]2[O-]	87% (active)
O=c1cccccc1[O-].O=c1cccccc1[O-].O=c1cccccc1[O-].[Sm+3]	11% (inactive)
CCCCCCCCCCCCCCCCNc1ccn(C2CC(OP(=O)(O)OCC3OC(n4cc(CC)c(=O)[nH]c4=O)CC3O)C(CO)O2)c(=O)n1 (stereo not given)	-19% (inactive)
Nc1ccccc1OCC(O)CN1CCN(Cc2ccccc2)CC1 (stereo not given)	-1% (inactive)

Compound	growth inhibition
O=S(=O)(O)c1ccc(O)c2cc(Nc3ccccc3)ccc12	2% (inactive)
CCOC(=O)/C(=C\c1ccc(-c2ccccc2)cc1)C(C)=O	16% (inactive)
O=C(C(Oc1ccc(Cl)cc1)Oc1ccc(Cl)cc1)N(O)c1ccccc1OCc1ccccc1	6% (inactive)
CN(C)CC1CCC/C(=C\c2ccc(Cl)cc2)C1=O (stereo not given)	-38% (inactive)
COc1ccc(/C=N/Nc2ccccc2)cc1	-17% (inactive)
O=C1c2ccccc2-c2ccccc2C(=O)C1(Br)Br	-7% (inactive)
CC(=O)Nc1ccc(C(=O)n2[nH]c(C)c(/C=C3\C(=O)C=Cc4ccccc43)c2=O)cc1	24% (inactive)
CC1OC2CC(=O)OC2C2=C1C(=O)c1c(O)cccc1C2=O (stereo not given)	99% (active)
CCOC(=O)C(CCSC)C(=O)OCC	-3% (inactive)
C[CH2][Sn]([CH2]C)([O]C(=O)c1cccc(OC)c1)[O][Sn]([CH2]C)([CH2]C)[O]C(=O)c1cccc(OC)c1	30% (inactive)
O=C(Nc1ccccc1)Oc1c(Cl)c(Cl)c(Cl)c(Cl)c1Cl	-2% (inactive)
CCN(CC)CCNc1ccc2nnn3c4ccc([N+](=O)[O-])cc4c(=O)c1c23	9% (inactive)
CCCCCCN(CCCCCC)CCC(=O)c1ccc2cc(Br)c3ccccc3c2c1	20% (inactive)
COC(=O)/C=C1/Nc2ccc(Cl)cc2C(=O)NC1=O	41% (inactive)
CN(C)COC(=S)SCN(C)C	96% (active)
Clc1ccc(-c2noc(CN3CCCCC3)n2)cc1	-1% (inactive)
CCCCCCCCCCCCCC(=O)OCC(O)CO (stereo not given)	1% (inactive)
CCC[CH2][Sn]([CH2]CCC)([O]C(=O)c1cccc(F)c1)[O]C(=O)c1cccc(F)c1	-2% (inactive)
CCCCCCCCCCCCCCCCC1CCc2ccccc21 (stereo not given)	38% (inactive)
CCOC(=O)NCCCc1ccc2oc3ccccc3c2c1	9% (inactive)

same assay, conditions: S. cerevisiae bub3 mutant strain, at 50.0 µM (retest, dose inferred, filed as 5.0), stronger effect = higher value

Compound	growth inhibition
O=C(/C=C/c1cccc(Cl)c1)c1ccccc1	98% (active)
COc1cccc(N2C(=O)C3CC(CC(C)(C)C)c4c([nH]c5ccccc45)C3C2=O)c1 (stereo not given)	11% (inactive)
O=C1c2ccccc2NC(=O)C2C1C(c1ccccc1)CC2(O)c1ccccc1 (stereo not given)	75% (active)
CCOC(=O)C1SC(=Nc2ccc(Cl)cc2)N=C1C (stereo not given)	69% (inactive)
COC(=O)c1nc(=S)[nH]c(C(=O)OC)c1C(=O)c1ccccn1	86% (active)
Cn1c2c(c3ccccc31)CCN1C[C@@H]3CCCC[C@H]3C[C@@H]21	0% (inactive)
CCCCCCCCCCCC1=NCCN1CCNCCCC	79% (active)
CN=C(N)N/N=C(\C)c1ccc2c(c1)Cc1cc(/C(C)=N/NC(N)=NC)ccc1-2	96% (active)
O=C(Nc1ccccc1)OCCc1ccc(Br)cc1	7% (inactive)
CN(C)CC/C(=N\Nc1ccc(Cl)cc1)c1ccccc1	99% (active)
O=C1Nc2ccccc2/C1=N\N=c1/scc(-c2ccccc2)n1-c1ccccc1	87% (active)
CC(C)(C)C(=O)CC(=O)C(F)(F)C(F)(F)C(F)(F)F.CC(C)(C)C(=O)CC(=O)C(F)(F)C(F)(F)C(F)(F)F.CC(C)(C)C(=O)CC(=O)C(F)(F)C(F)(F)C(F)(F)F.[Fe]	37% (inactive)
COc1cc(N=Nc2cccc(S(N)(=O)=O)c2)c2ccccc2c1N	99% (active)
O=C(/C=C/C(=O)OCCCl)OCCCl	91% (active)
CCc1ccccc1NC(=O)C1=C(C)NC(C)=C(C(=O)Nc2c(CC)cccc2CC)C1c1ccc2c(c1)OCO2 (stereo not given)	24% (inactive)
Oc1c(Cl)cc(Cl)c2cccnc12	97% (active)
COc1ccc2c(c1)[n+]([O-])c(-c1ccccc1)c(N)[n+]2[O-]	99% (active)
O=c1cccccc1[O-].O=c1cccccc1[O-].O=c1cccccc1[O-].[Sm+3]	11% (inactive)
CCCCCCCCCCCCCCCCNc1ccn(C2CC(OP(=O)(O)OCC3OC(n4cc(CC)c(=O)[nH]c4=O)CC3O)C(CO)O2)c(=O)n1 (stereo not given)	92% (active)
Nc1ccccc1OCC(O)CN1CCN(Cc2ccccc2)CC1 (stereo not given)	9% (inactive)

Compound	growth inhibition
O=S(=O)(O)c1ccc(O)c2cc(Nc3ccccc3)ccc12	-25% (inactive)
CCOC(=O)/C(=C\c1ccc(-c2ccccc2)cc1)C(C)=O	96% (active)
O=C(C(Oc1ccc(Cl)cc1)Oc1ccc(Cl)cc1)N(O)c1ccccc1OCc1ccccc1	57% (inactive)
CN(C)CC1CCC/C(=C\c2ccc(Cl)cc2)C1=O (stereo not given)	99% (active)
COc1ccc(/C=N/Nc2ccccc2)cc1	97% (active)
O=C1c2ccccc2-c2ccccc2C(=O)C1(Br)Br	-18% (inactive)
CC(=O)Nc1ccc(C(=O)n2[nH]c(C)c(/C=C3\C(=O)C=Cc4ccccc43)c2=O)cc1	100% (active)
CC1OC2CC(=O)OC2C2=C1C(=O)c1c(O)cccc1C2=O (stereo not given)	99% (active)
CCOC(=O)C(CCSC)C(=O)OCC	3% (inactive)
C[CH2][Sn]([CH2]C)([O]C(=O)c1cccc(OC)c1)[O][Sn]([CH2]C)([CH2]C)[O]C(=O)c1cccc(OC)c1	86% (active)
O=C(Nc1ccccc1)Oc1c(Cl)c(Cl)c(Cl)c(Cl)c1Cl	99% (active)
CCN(CC)CCNc1ccc2nnn3c4ccc([N+](=O)[O-])cc4c(=O)c1c23	35% (inactive)
CCCCCCN(CCCCCC)CCC(=O)c1ccc2cc(Br)c3ccccc3c2c1	92% (active)
COC(=O)/C=C1/Nc2ccc(Cl)cc2C(=O)NC1=O	80% (active)
CN(C)COC(=S)SCN(C)C	99% (active)
Clc1ccc(-c2noc(CN3CCCCC3)n2)cc1	25% (inactive)
CCCCCCCCCCCCCC(=O)OCC(O)CO (stereo not given)	22% (inactive)
CCC[CH2][Sn]([CH2]CCC)([O]C(=O)c1cccc(F)c1)[O]C(=O)c1cccc(F)c1	-2% (inactive)
CCCCCCCCCCCCCCCCC1CCc2ccccc21 (stereo not given)	39% (inactive)
CCOC(=O)NCCCc1ccc2oc3ccccc3c2c1	98% (active)
